Values joined by “and” are separate entries in the source; they are usually repeats but may differ in a detail not shown here. Equal entries are not always repeated. Records with an inconclusive call do not appear. Where a call stands in place of a potency, no number is given. Some structures have more than one record in an assay (separate samples or runs), and their calls can disagree. Active and inactive are the calls of the source. Unless noted, the call rests on the fitted dose curve; in most records, active means well fitted curve in the direction sought with a large enough effect in the repeat runs; inconclusive means weak or mixed curves; inactive means no such curve, though single readings can be large; an effect the other way counts as inactive or inconclusive.
How the values were obtained:
[1] = qHTS assay to identify small molecule antagonists of the glucocorticoid receptor (GR) signaling pathway - cell viability counter screen (AID 720693); further: nearly all actives have a fitted effect of over 55% in size
[2] = qHTS assay for identifying genotoxic compounds that show differential cytotoxicity against isogenic chicken DT40 cell lines with known DNA damage response pathways - Rev3 mutant cell line (AID 743014); further: nearly all actives have a fitted effect of over 55% in size
[3] = qHTS assay to identify small molecule antagonists of the androgen receptor (AR) signaling pathway using the MDA cell line - cell viability counter screen (AID 743041; further: nearly all actives have a fitted effect of over 45% in size)
Summary of the method: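 Cytotoxicity counter screen: MDA-kb2 AR-luc cells, compound + R1881, 16 h, 37C, 0% CO2; CellTiter-Fluor added at 15.5 h, fluorescence read after 30 min.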

[4] = qHTS assay to identify small molecule antagonists of the thyroid receptor (TR) signaling pathway - cell viability counter screen (AID 743064); further: nearly all actives have a fitted effect of over 50% in size
Summary of the method: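 Same-well viability check: GH3.TRE-Luc cells stimulated with 1 nM T3 alongside test compound for 23.5 h, followed by CellTiter-Fluor fluorescence.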

[5] = qHTS assay to identify small molecule antagonists of the androgen receptor (AR) signaling pathway - cell viability counter screen (AID 743033; further: nearly all actives have a fitted effect of over 45% in size)
[6] = qHTS assay for identifying genotoxic compounds that show differential cytotoxicity against isogenic chicken DT40 cell lines with known DNA damage response pathways - wild type cell line (AID 743012); further: nearly all actives have a fitted effect of over 60% in size
Summary of the method: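 Endpoint: CellTiter-Glo luminescence, 30 min RT. Cells: wild type DT40, 300/well. Exposure: compounds in DMSO, 40 h, 37 C/5% CO2, after ~0.5 h pre-incubation.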

[7] = qHTS assay for identifying genotoxic compounds that show differential cytotoxicity against isogenic chicken DT40 cell lines with known DNA damage response pathways - Rad54/Ku70 mutant cell line (AID 743015); further: nearly all actives have a fitted effect of over 60% in size
[8] = molecular target: Androgen receptor (Homo sapiens) (UniProt P10275); assay: qHTS assay to identify small molecule antagonists of the androgen receptor (AR) signaling pathway using the MDA cell line (AID 743042; further: nearly all actives have a fitted effect of over 55% in size)
Summary of the method: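 MDA-kb2 breast carcinoma cells carrying MMTV-luciferase (AR/GR responsive) were co-treated with compounds and the agonist R1881 for 16 h at 37C. Inhibition read as ONE-Glo luminescence; CellTiter-Fluor fluorescence measured in parallel for cytotoxicity.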

[9] = molecular target: Androgen receptor (Homo sapiens) (UniProt P10275); assay: qHTS assay to identify small molecule antagonists of the androgen receptor (AR) signaling pathway (AID 743035; active means well fitted inhibition curve with a large enough effect in the signal ratio in the repeat runs, not every such curve was filed as active; the % refers to the signal ratio)
Summary of the method: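 R1881 agonist challenge of a HEK293 UAS-beta-lactamase AR reporter line in the presence of compound (16 h, 37C); signal taken as FRET fluorescence after 2 h with LiveBLAzer B/G substrate at room temperature.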
Potency means the concentration at half of the fitted maximal effect.

Sequence of Androgen receptor (Homo sapiens) (P10275 whole entry, looked up): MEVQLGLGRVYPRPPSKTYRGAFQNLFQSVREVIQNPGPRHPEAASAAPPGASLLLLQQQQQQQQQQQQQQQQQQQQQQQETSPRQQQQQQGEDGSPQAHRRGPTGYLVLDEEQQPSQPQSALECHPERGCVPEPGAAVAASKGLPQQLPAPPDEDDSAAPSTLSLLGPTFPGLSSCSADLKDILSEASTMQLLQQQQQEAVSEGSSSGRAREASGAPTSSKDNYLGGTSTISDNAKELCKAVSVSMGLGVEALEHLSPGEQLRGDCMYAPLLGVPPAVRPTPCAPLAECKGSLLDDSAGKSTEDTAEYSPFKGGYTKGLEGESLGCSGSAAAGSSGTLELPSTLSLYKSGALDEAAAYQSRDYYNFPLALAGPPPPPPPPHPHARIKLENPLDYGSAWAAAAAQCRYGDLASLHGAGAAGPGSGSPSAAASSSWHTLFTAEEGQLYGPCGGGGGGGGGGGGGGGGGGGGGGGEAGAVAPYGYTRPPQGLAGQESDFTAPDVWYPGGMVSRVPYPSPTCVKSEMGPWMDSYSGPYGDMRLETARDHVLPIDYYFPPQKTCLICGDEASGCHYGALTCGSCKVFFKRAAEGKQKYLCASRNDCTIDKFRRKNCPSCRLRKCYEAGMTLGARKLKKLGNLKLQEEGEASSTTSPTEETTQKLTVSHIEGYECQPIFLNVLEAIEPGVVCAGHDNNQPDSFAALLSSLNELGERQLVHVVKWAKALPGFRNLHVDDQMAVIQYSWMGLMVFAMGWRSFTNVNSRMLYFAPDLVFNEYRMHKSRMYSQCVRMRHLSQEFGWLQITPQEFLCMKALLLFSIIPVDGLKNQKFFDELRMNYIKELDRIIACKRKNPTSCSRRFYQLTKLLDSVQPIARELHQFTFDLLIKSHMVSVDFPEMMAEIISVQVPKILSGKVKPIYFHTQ

CC1(C)CCC[C@]2(C)[C@H]3CC(=O)O[C@]3(C)CC[C@@H]12
Potency [1]: inactive | Potency [2]: 61.1 µM (active) | Potency [3]: inactive | Potency [4]: inactive

CCCC[P+](C)(CCCC)CCCC
Potency [1]: inactive | Potency [5]: inactive | Potency [3]: inactive | Potency [4]: inactive

CC(C)(C)C1CCC(=O)CC1
Potency [1]: inactive | Potency [5]: inactive | Potency [3]: inactive | Potency [4]: inactive

Cc1cccc2cccnc12
Potency [6]: inactive | Potency [2]: inactive | Potency [5]: inactive | Potency [3]: inactive | Potency [4]: inactive

CC[N+](CC)(CC)CCOc1ccc(/C=C/c2ccccc2)cc1
Potency [6]: 944 nM (active) and 750 nM (active) | Potency [2]: 750 nM (active) and 668 nM (active) | Potency [7]: 944 nM (active) and 750 nM (active) | Potency [5]: inactive | Potency [3]: 29.8 µM (active) | Potency [4]: inactive

Sc1nc2ccccc2s1
Potency [1]: inactive | Potency [3]: inactive | Potency [4]: inactive

Cc1c2ccccc2c(C)c2c1ccc1ccccc12
Potency [6]: 30.3 µM (active) and 3.06 µM (active) | Potency [2]: 15.2 µM (active) and 2.73 µM (active) | Potency [7]: 21.5 µM (active) and 4.33 µM (active) | Potency [3]: 61.1 µM (active) | Potency [8]: inactive and 30.6 µM (active) | Potency [4]: 27 µM (active) and 13.7 µM (active)

COCCOc1cc2cc(C(=O)NC3CCN(C(C)C)CC3)n(CC(=O)Nc3ccc(Cl)cn3)c2cn1
Potency [1]: inactive | Potency [2]: inactive | Potency [3]: inactive | Potency [4]: 60.4 µM (active)

C=CC(=O)Nc1cc2c(Nc3ccc(F)c(Cl)c3)ncnc2cc1OCCCN1CCOCC1
Potency [6]: 5.31 µM (active) | Potency [2]: 8.41 µM (active) | Potency [7]: 5.96 µM (active) | Potency [5]: inactive | Potency [4]: 5.31 µM (active)

[Cl][Pt-2]([Cl])([Cl])[Cl]
Potency [1]: inactive | Potency [7]: inactive | Potency [3]: inactive

C=Cc1ccccc1C=C
Potency [1]: inactive | Potency [5]: inactive | Potency [3]: inactive | Potency [4]: inactive

CCC(CC)(CC(=O)Nc1cccc(/C=C/c2nc(C3CCC3)cs2)c1)C(=O)O
Potency [1]: inactive | Potency [5]: inactive | Potency [3]: inactive | Potency [4]: inactive

O=c1c(O)c(-c2ccc(O)cc2O)oc2cc(O)cc(O)c12
Potency [1]: inactive | Potency [3]: inactive | Potency [4]: inactive

Clc1nnc(Cl)c2ccccc12
Potency [1]: inactive | Potency [7]: inactive | Potency [5]: inactive | Potency [3]: inactive | Potency [4]: inactive

Cc1cc(C)c(/C=C2\C(=O)Nc3ccccc32)[nH]1
Potency [6]: inactive | Potency [5]: inactive | Potency [9]: inactive | Potency [3]: inactive | Potency [8]: inactive

C=CC(=O)OCCOC(=O)C=C
Potency [6]: 7.7 µM (active) | Potency [2]: 7.7 µM (active) | Potency [7]: 10.9 µM (active) | Potency [9]: inactive | Potency [3]: inactive | Potency [8]: inactive | Potency [4]: 61.1 µM (active)

Cc1cc(C(C#N)c2ccc(Cl)cc2)c(Cl)cc1NC(=O)c1cc(I)cc(I)c1O (stereo not given)
Potency [6]: 26.6 µM (active) | Potency [5]: inactive | Potency [4]: 23.7 µM (active)

O=[N+]([O-])c1ccc(O)cc1C(F)(F)F
Potency [6]: 27.3 µM (active) | Potency [2]: 27.3 µM (active) | Potency [7]: 21.7 µM (active) | Potency [3]: 61.1 µM (active) | Potency [4]: 54.5 µM (active)

COc1ccc(-c2coc3cc(O)ccc3c2=O)cc1
Potency [1]: inactive | Potency [2]: 30.6 µM (active) | Potency [3]: inactive | Potency [4]: inactive

CC(C)=CCC1=C(O)c2ccccc2C(=O)C1=O
Potency [2]: 48.3 µM (active) | Potency [7]: 60.8 µM (active) | Potency [8]: inactive

COC(=O)C1=C(C)NC(C)=C(C(=O)OCCN2CCN(C(c3ccccc3)c3ccccc3)CC2)C1c1cccc([N+](=O)[O-])c1 (stereo not given)
Potency [6]: 5.31 µM (active) | Potency [2]: 8.41 µM (active) | Potency [4]: 8.41 µM (active)

CCN(CC)C(=O)c1cc(S(=O)(=O)Cc2ccccc2)c(N2CCC(c3ccccc3)CC2)cc1N(CC)CCN(C)C
Potency [6]: 5.96 µM (active) and 17 µM (active) | Potency [2]: 11.9 µM (active) and 13.5 µM (active) | Potency [7]: 10.6 µM (active) and 17 µM (active) | Potency [5]: 15.3 µM (active) | Potency [4]: 3.35 µM (active) and 4.28 µM (active)

COc1cc(S(=O)(=O)O)c(C)cc1N=Nc1c(O)ccc2cc(S(=O)(=O)O)ccc12
Potency [1]: inactive | Potency [5]: inactive | Potency [3]: 24.3 µM (active) | Potency [4]: 30.6 µM (active)

CCc1oc2ccccc2c1C(=O)c1cc(I)c(O)c(I)c1
Potency [6]: 29.8 µM (active) | Potency [2]: 33.5 µM (active) | Potency [5]: inactive | Potency [4]: 29.8 µM (active)

Cc1cccc(C(=O)O)c1O
Potency [6]: inactive | Potency [2]: inactive | Potency [5]: inactive | Potency [3]: inactive | Potency [4]: inactive

COC(=O)Nc1nc2ccc(C(=O)c3ccccc3)cc2[nH]1
Potency [6]: 0.285 µM (active) | Potency [2]: 0.32 µM (active) | Potency [7]: 0.403 µM (active) | Potency [5]: inactive | Potency [3]: inactive | Potency [8]: inactive | Potency [4]: 0.285 µM (active)

CC(C)(C)c1csc(-c2cc3cc(OCc4ccccc4CC(=O)O)ccc3o2)n1
Potency [1]: 49 µM (active) | Potency [4]: 54.5 µM (active)

Oc1cc(Cl)cc(Cl)c1Cl
Potency [5]: 50.2 µM (active) | Potency [4]: inactive

COC1=C(OC)C(=O)C(CCCCCCCCCCO)=C(C)C1=O
Potency [6]: 8.41 µM (active) | Potency [2]: 13.3 µM (active) | Potency [7]: 10.6 µM (active) | Potency [9]: 16.9 µM (active) | Potency [3]: inactive | Potency [8]: inactive
